This is an account of results in the supplement of paper PMC7411054.

Details in all cases: treatment time: 24 h
Assay [1] has as its system A549-GM130-SQSTM1. Put plainly: lowest phenotypically active concentration; higher = less potent. In short, it runs like this:
(§1)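 After 24 h at 0.3, 1, 3 or 9 µM, with four wells per treatment, fifteen gene-edited A549, HepG2 and WPMY1 reporter lines carrying BFP, GFP and RFP/FusionRed were imaged live. Each well's live-cell features were expressed relative to solvent control wells. Deviation required ≥3 of 4 wells past the 95th percentile of control Euclidean distances, and reproducibility a median replicate Pearson correlation over the 95th percentile of non-replicates. Phenotypic activity rested on both.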

The subject of a further assay is A549-ACTB-RAB5A. Put plainly: phenotypically active (imaging signature differs from DMSO and reproducible) at any of 0.3-9 uM (binary (1 = active, 0 = inactive)); higher = active. In short, it runs like this:
as §1

For the next assay, the system named is A549-CANX-COX4. Described as above. In short, it runs like this: as §1
Assay [2] concerns A549-GM130-SQSTM1. Described as above. The gist of the method:
as §1

The test system of a further assay is A549-TP53BP1-CLTA. The assay is described as above. The gist of the method:
as §1

For the next assay, the system named is A549-TUBA1B-RELA. The assay is described as above. In short, it runs like this: as §1
In assay [3] the test system is HepG2-ACTB-RAB5A. Described as above. In short, it runs like this:
as §1

Another assay relates to HepG2-CANX-COX4. Described as above. In short, it runs like this: as §1
The subject of assay [4] is HepG2-GM130-SQSTM1. The description is as above. In short, it runs like this: as §1
A further assay concerns HepG2-TP53BP1-CLTA. The description is as above. In short, it runs like this:
as §1

Another assay has as its system HepG2-TUBA1B-RELA. Described as above. In short, it runs like this:
as §1

In another assay the test system is WPMY1-ACTB-RAB5A. The description is as above. The gist of the method: as §1
For another assay, the system named is WPMY1-CANX-COX4. Described as above. The gist of the method: as §1
Assay [5] deals with WPMY1-GM130-SQSTM1. The description is as above. In short, it runs like this:
as §1

The next assay relates to WPMY1-TP53BP1-CLTA. The assay is described as above. In short, it runs like this: as §1
The test system of the next assay is WPMY1-TUBA1B-RELA. The assay is described as above. The gist of the method: as §1
In assay [6] the test system is HepG2-ACTB-RAB5A. Description: lowest phenotypically active concentration; higher = less potent. In short, it runs like this:
as §1

Assay [7] deals with HepG2-GM130-SQSTM1. The description is as above. The gist of the method: as §1
Assay [8] deals with WPMY1-GM130-SQSTM1. Described as above. In short, it runs like this:
as §1

As to `COc1ccc(-n2c(SCCCN3C(=O)c4cccc5cccc(c45)C3=O)nnc2-c2ccncc2)cc1`, the “lowest phenotypically active concentration” value in the assay with A549-GM130-SQSTM1 [1] stood at 3 µM. Further, the phenotypically active in the assay on A549-ACTB-RAB5A was 0 (inactive); in the assay on A549-CANX-COX4 it was 0 (inactive); in the assay with A549-GM130-SQSTM1 [2], 1 (active); in the assay with A549-TP53BP1-CLTA, 0 (inactive); in the assay with A549-TUBA1B-RELA, 1 (active); in the assay on HepG2-ACTB-RAB5A [3], 0 (inactive). Further, the phenotypically active in the assay with HepG2-CANX-COX4, in the assay on HepG2-GM130-SQSTM1 [4], in the assay with HepG2-TP53BP1-CLTA, in the assay on HepG2-TUBA1B-RELA, in the assay with WPMY1-ACTB-RAB5A and in the assay on WPMY1-CANX-COX4 was 0 (inactive) each time. The phenotypically active in the assay with WPMY1-GM130-SQSTM1 [5], with WPMY1-TP53BP1-CLTA and in the assay with WPMY1-TUBA1B-RELA was 0 (inactive) throughout.
Regarding `COc1cc(-c2cn(C)c(=O)c3cnccc23)c(OC)cc1CN(C)C`, the “lowest phenotypically active concentration” value in the assay on HepG2-ACTB-RAB5A [6] and in the assay with HepG2-GM130-SQSTM1 [7] was 9 µM each time. For the same molecule, the phenotypically active in the assay on A549-ACTB-RAB5A was 0 (inactive); in the assay on A549-CANX-COX4, 0 (inactive); with A549-GM130-SQSTM1 [2], 0 (inactive); in the assay with A549-TP53BP1-CLTA it was 1 (active); with A549-TUBA1B-RELA it was 0 (inactive); in the assay with HepG2-ACTB-RAB5A [3], 1 (active). Moreover, the phenotypically active in the assay with HepG2-CANX-COX4 was 0 (inactive); in the assay with HepG2-GM130-SQSTM1 [4], 1 (active); with HepG2-TP53BP1-CLTA it was 0 (inactive); in the assay on HepG2-TUBA1B-RELA, 1 (active); with WPMY1-ACTB-RAB5A, 0 (inactive); in the assay with WPMY1-CANX-COX4 it was 0 (inactive). In addition, the results for the phenotypically active in the assay on WPMY1-GM130-SQSTM1 [5], in the assay with WPMY1-TP53BP1-CLTA and in the assay on WPMY1-TUBA1B-RELA were 0 (inactive), 0 (inactive) and 1 (active), respectively.
For the molecule `Nc1nnc2[nH]c3ccccc3nc1-2`, the phenotypically active in the assay with A549-ACTB-RAB5A, in the assay with A549-CANX-COX4, in the assay with A549-GM130-SQSTM1 [2], in the assay on A549-TP53BP1-CLTA, in the assay on A549-TUBA1B-RELA and in the assay on HepG2-ACTB-RAB5A [3] was 0 (inactive) throughout. In addition, the phenotypically active was 1 (active) with HepG2-CANX-COX4; 0 (inactive) with HepG2-GM130-SQSTM1 [4]; 0 (inactive) in the assay with HepG2-TP53BP1-CLTA; 0 (inactive) in the assay on HepG2-TUBA1B-RELA; 0 (inactive) in the assay with WPMY1-ACTB-RAB5A; 0 (inactive) in the assay with WPMY1-CANX-COX4. Moreover, the phenotypically active in the assay with WPMY1-GM130-SQSTM1 [5], in the assay with WPMY1-TP53BP1-CLTA and in the assay with WPMY1-TUBA1B-RELA was 0 (inactive) each time.
Take `NS(=O)(=O)c1cc2c(cc1C(F)(F)F)NC(Cc1ccccc1)NS2(=O)=O` (stereo unspecified) [bendroflumethiazide]: the phenotypically active in the assay with A549-ACTB-RAB5A, with A549-CANX-COX4, in the assay with A549-GM130-SQSTM1 [2], with A549-TP53BP1-CLTA, with A549-TUBA1B-RELA and with HepG2-ACTB-RAB5A [3] was 0 (inactive) throughout. For the same molecule, the phenotypically active with HepG2-CANX-COX4 was 1 (active); in the assay on HepG2-GM130-SQSTM1 [4] it was 0 (inactive); in the assay on HepG2-TP53BP1-CLTA, 0 (inactive); in the assay on HepG2-TUBA1B-RELA, 0 (inactive); in the assay with WPMY1-ACTB-RAB5A it was 0 (inactive); in the assay with WPMY1-CANX-COX4, 0 (inactive). Moreover, the phenotypically active with WPMY1-GM130-SQSTM1 [5], in the assay with WPMY1-TP53BP1-CLTA and in the assay with WPMY1-TUBA1B-RELA was 0 (inactive) each time.
`COc1ccc(S(=O)(=O)ON=C2C=C(C)C(=O)C(C)=C2)cc1`: in the assay with A549-GM130-SQSTM1 [1], the “lowest phenotypically active concentration” value worked out at 9 µM. In addition, the phenotypically active in the assay on A549-ACTB-RAB5A is 0 (inactive); with A549-CANX-COX4, 0 (inactive); with A549-GM130-SQSTM1 [2], 1 (active); in the assay with A549-TP53BP1-CLTA it was 0 (inactive); with A549-TUBA1B-RELA it was 1 (active); in the assay with HepG2-ACTB-RAB5A [3] it was 0 (inactive). The phenotypically active in the assay on HepG2-CANX-COX4, in the assay with HepG2-GM130-SQSTM1 [4], in the assay with HepG2-TP53BP1-CLTA, in the assay with HepG2-TUBA1B-RELA, with WPMY1-ACTB-RAB5A and with WPMY1-CANX-COX4 was 0 (inactive) in each case. The phenotypically active was 0 (inactive) with WPMY1-GM130-SQSTM1 [5], 0 (inactive) with WPMY1-TP53BP1-CLTA and 1 (active) in the assay with WPMY1-TUBA1B-RELA.
Consider `O=c1c(O)c(-c2ccc(O)cc2)oc2cc(O)cc(O)c12` [Kaempferol], for which the “lowest phenotypically active concentration” value with A549-GM130-SQSTM1 [1] and with WPMY1-GM130-SQSTM1 [8] was 9 µM in each case. The phenotypically active in the assay on A549-ACTB-RAB5A was 0 (inactive); in the assay on A549-CANX-COX4, 0 (inactive); with A549-GM130-SQSTM1 [2] it was 1 (active); with A549-TP53BP1-CLTA, 0 (inactive); with A549-TUBA1B-RELA it was 0 (inactive); with HepG2-ACTB-RAB5A [3], 0 (inactive). In addition, the phenotypically active is 0 (inactive) in the assay on HepG2-CANX-COX4; 0 (inactive) in the assay on HepG2-GM130-SQSTM1 [4]; 0 (inactive) with HepG2-TP53BP1-CLTA; 0 (inactive) with HepG2-TUBA1B-RELA; 0 (inactive) in the assay with WPMY1-ACTB-RAB5A; 1 (active) in the assay with WPMY1-CANX-COX4. Besides, the phenotypically active in the assay with WPMY1-GM130-SQSTM1 [5] is 1 (active); in the assay on WPMY1-TP53BP1-CLTA, 1 (active); with WPMY1-TUBA1B-RELA it was 0 (inactive).
